# In the library only some 2.9% were active in any assay of this set; here they are far more common.
# KLK7 zymogen act: proKLK7 zymogen activators, primary screen, biochemical, fluorescence intensity | Kallikrein-7 (Homo sapiens), P49862 | purified proKLK7, EDANS-DABCYL substrate fluorescence; 100% is mature enzyme control, 0% vehicle | activation, % at 7 µM | hit rate 0.9% among 370,000;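 active = activation above the mean of all tested compounds plus 3 SD, computed per campaign excluding outliers beyond control limits, cut at about 13% in these data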
# ADAM10 inh: human ADAM10 inhibitors, primary screen, biochemical, QFRET, HTS; Disintegrin and metalloproteinase domain-containing protein 10 (Homo sapiens), O14672; recombinant ADAM10, EDANS/DABCYL FRET peptide cleavage, 3 h; inhibition, % at 7 µM; hit rate 0.62% among 370,000; AID 720582, 2013;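 active = inhibition above a per-campaign cutoff equal to the mean of compounds falling between control-based bounds plus 3 SD, cut at about 20% in these data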
# PLC-beta3 inh: human PLC-beta3 inhibitors, primary screen, biochemical, fluorescence; Purified PLC-beta3, fluorogenic substrate; AID 720704, 2013; hit rate 0.18% among 370,000; inhibition, % at 12.2 µM; in the data active = inhibition above about 11%
# ADAM17 inh: ADAM17 inhibitors, primary screen, biochemical, QFRET; inhibition, % at 6.95 µM; recombinant ADAM17, EDANS/DABCYL FRET peptide cleavage; hit rate 0.83% among 370,000; AID 720648, 2013; Disintegrin and metalloproteinase domain-containing protein 17 (Homo sapiens), P78536;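 active = inhibition above the mean of compounds lying between control limits plus 3 SD, set per campaign, cut at about 8.5% in these data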
# PLCg1 inh: PLC-gamma1 enzyme inhibitors, primary screen, biochemical, fluorescence, purified enzyme | 1-phosphatidylinositol 4,5-bisphosphate phosphodiesterase gamma-1 (Homo sapiens), P19174 | fluorogenic substrate | inhibition, % at 12.2 µM | hit rate 0.84% among 370,000 | AID 720700, 2013
# Target sequence (P19174 whole entry, looked up): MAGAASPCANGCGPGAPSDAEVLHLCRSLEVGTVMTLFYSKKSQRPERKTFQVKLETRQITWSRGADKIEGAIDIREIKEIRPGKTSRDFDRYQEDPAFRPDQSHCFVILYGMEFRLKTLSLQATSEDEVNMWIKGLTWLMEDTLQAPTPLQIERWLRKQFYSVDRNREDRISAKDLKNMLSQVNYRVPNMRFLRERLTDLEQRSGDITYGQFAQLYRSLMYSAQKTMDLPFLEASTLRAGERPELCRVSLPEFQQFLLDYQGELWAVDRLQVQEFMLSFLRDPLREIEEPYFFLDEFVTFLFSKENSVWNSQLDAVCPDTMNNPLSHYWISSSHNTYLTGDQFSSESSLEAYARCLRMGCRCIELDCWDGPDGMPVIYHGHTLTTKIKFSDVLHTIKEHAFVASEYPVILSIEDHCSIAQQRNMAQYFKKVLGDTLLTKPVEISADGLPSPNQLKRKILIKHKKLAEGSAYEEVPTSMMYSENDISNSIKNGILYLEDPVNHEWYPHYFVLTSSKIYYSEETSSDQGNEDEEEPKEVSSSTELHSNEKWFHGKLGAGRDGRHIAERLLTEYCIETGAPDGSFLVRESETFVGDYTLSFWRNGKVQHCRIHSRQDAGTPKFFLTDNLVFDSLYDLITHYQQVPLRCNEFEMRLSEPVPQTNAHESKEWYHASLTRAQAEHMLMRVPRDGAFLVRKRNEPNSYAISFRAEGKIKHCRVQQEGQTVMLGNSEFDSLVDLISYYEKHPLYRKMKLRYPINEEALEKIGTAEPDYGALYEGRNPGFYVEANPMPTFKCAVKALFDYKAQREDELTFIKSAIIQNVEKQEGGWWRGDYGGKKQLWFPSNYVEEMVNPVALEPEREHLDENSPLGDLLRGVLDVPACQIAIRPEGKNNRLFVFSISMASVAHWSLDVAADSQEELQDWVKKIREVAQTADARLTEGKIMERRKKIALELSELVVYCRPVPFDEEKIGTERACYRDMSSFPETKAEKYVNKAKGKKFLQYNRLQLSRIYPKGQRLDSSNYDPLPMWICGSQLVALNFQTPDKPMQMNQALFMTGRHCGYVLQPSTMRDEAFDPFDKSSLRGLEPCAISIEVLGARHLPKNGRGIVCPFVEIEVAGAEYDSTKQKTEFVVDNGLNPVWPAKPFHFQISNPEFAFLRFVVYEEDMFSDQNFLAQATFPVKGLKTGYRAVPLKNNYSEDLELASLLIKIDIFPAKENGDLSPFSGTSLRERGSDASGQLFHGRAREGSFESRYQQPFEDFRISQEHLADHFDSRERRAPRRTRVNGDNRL
# PLCg1 ctr: PLC-gamma1 enzyme inhibitors, counter-screen for PLC-beta3 inhibitor project, biochemical, fluorescence | hit rate 3.1% among 3,300 | inhibition, % at 12.3 µM | shares compounds with PLCg1 inh | purified PLC-gamma1, fluorogenic substrate
# PLCbeta3 conf: PLC-beta3 inhibitor confirmation, biochemical, fluorescence, purified enzyme | shares compounds with PLCg1 inh | fluorogenic substrate fluorescence | inhibition, % at 12.3 µM | hit rate 1% among 3,300 | AID 743261, 2014; in the data active = inhibition above about 11%
# A number is an active result; – = inactive; · = no result given. Rule as the data show it, unless noted: active = inhibition above about 9.5%; inactive = the rest.
SMILES,KLK7 zymogen act,ADAM10 inh,PLC-beta3 inh,ADAM17 inh,PLCg1 inh,PLCg1 ctr,PLCbeta3 conf
CC(=O)NC(=S)Nc1ccc(NC(=S)NC(=O)/C=C/c2ccco2)cc1,–,–,–,–,–,·,·
COc1ccc(CC(N)c2csc(Nc3ccccn3)n2)cc1 (stereo not drawn),–,–,–,–,15,–,–
C[C@H](CO)N1C[C@H](C)[C@@H](CN(C)S(=O)(=O)c2ccccc2)Oc2c(NC(=O)Nc3ccc(C(F)(F)F)cc3)cccc2C1=O,–,–,–,–,–,·,·
CCOc1ccccc1N(CC(=O)NCCOC)C(=O)CCC(=O)Nc1ccccn1,–,–,–,–,–,·,·
COC(=O)[C@]12C[C@H](CC(=O)NCCc3ccccc3OC)C(=O)N(Cc3ccc(Cl)cc3Cl)C1=C[C@H](C(C)(C)C)O[C@@H]2C,–,–,–,–,–,·,·
CC(OC(=O)c1cc(=O)[nH]c2ccccc12)C(=O)NC1CCCC1 (stereo not drawn),–,–,–,–,–,·,·
CCS(=O)(=O)N1CCC(C(=O)NCCN2CCN(Cc3ccccc3)CC2)CC1,–,–,–,–,–,·,·
CCOc1ccc(C(=O)Nc2ccc(NC(=O)c3ccccc3)c(C)c2)cc1[N+](=O)[O-],–,–,–,–,–,·,·
O=S(=O)(c1cc(O)ccc1O)c1cccc2c(S(=O)(=O)c3cc(O)ccc3O)cccc12,–,–,–,–,10,–,–
COc1ccccc1CNC(=O)COC(=O)c1cc(-c2ccco2)nc2ccccc12,–,–,–,–,–,·,·
Cc1ccsc1/C=N/NC(=O)C1CC(=O)N(c2ccccc2)C1 (stereo not drawn),–,–,11,–,–,–,–
O=C(O)C1CCCCC1C(=O)Nc1nccs1 (stereo not drawn),–,–,–,–,12,–,–
COC(=O)N1Cc2ccnnc2CC1c1ccccc1-c1ccccc1 (stereo not drawn),–,–,–,–,–,·,·
CCOC(=O)NC(Nc1nnc(SCC)s1)(C(F)(F)F)C(F)(F)F,–,–,–,–,11,–,–
O=C(NCc1ccccc1)[C@@H]1CCCN1C(=O)[C@H]1CCCN1C(=O)c1cccc(F)c1,–,–,–,–,–,·,·
COc1cccc(Nc2nc(C(N)Cc3ccc(Cl)cc3)cs2)n1 (stereo not drawn),–,–,–,–,9.5,–,–
CC1=NN(c2ccc(C)cc2C)C(=O)C1C(c1ccccc1O)C1C(=O)N(c2ccc(C)cc2C)N=C1C (stereo not drawn),–,–,–,–,13,–,–
C(=C\c1ccccc1)/CNn1cnnc1,–,–,–,–,–,·,·
Nc1ncnc2c1ncn2[C@@H]1O[C@H](COP(=O)(O)OP(=O)(O)OP(=O)(O)O)[C@@H](O)[C@H]1O,–,–,–,–,40,54,–
O=C(NCc1ccccc1)C1COc2ccccc2O1 (stereo not drawn),–,–,–,–,9.8,–,–
S=C(Nc1cccc(Cl)c1)OC1CCC12CCC(c1ccccc1)CC2 (stereo not drawn),–,–,–,–,–,·,·
Cc1ccc(F)cc1NC(=S)NCCc1ccccc1,–,–,–,–,11,–,–
CCOC1=C2CN(S(=O)(=O)c3ccc(C)cc3)C(c3cccc(Cl)c3)CC2NC(c2ccccc2)C1 (stereo not drawn),–,–,–,–,–,·,·
COCCNC(=O)CN(C(=O)CCC(=O)Nc1ccccn1)c1cc(C)ccc1C,–,–,–,–,13,–,–
CC(=O)c1ccc(NC(=O)CSc2nc(Nc3ccccc3)nc(N3CCOCC3)n2)cc1,–,–,–,–,–,·,·
SMILES,KLK7 zymogen act,ADAM10 inh,PLC-beta3 inh,ADAM17 inh,PLCg1 inh,PLCg1 ctr,PLCbeta3 conf
O=C(NCC1CCCO1)C(c1cccnc1)N(C(=O)Cc1cccs1)c1cccnc1 (stereo not drawn),–,–,13,–,11,–,–
c1csc(C(c2nnnn2C2CCCCC2)N2CCN(c3nc4ccccc4s3)CC2)c1 (stereo not drawn),–,–,–,–,10.9,–,–
O=C(COC(=O)/C=C/c1ccccc1)NCC1CCCO1 (stereo not drawn),–,–,–,–,–,·,·
C[n+]1ccc2[nH]c3ccccc3c2c1,–,–,–,–,–,·,·
CC(C)c1ccc(NC(=O)O[C@@H]2CC[C@@]34CCCN3C(=O)CCC[C@H]4C2)cc1,·,–,–,–,–,·,·
COC(=O)[C@@H]1CCCN1C(=O)[C@@H](NC(=O)OC(C)(C)C)C(C)C,–,–,14,–,–,–,–
CCOc1ccc(-c2cc(C(=O)N/N=C/c3cccnc3)c3ccccc3n2)cc1,–,–,–,–,–,·,·
COCCN(C(=O)COC(=O)c1ccc2[nH]c(C)c(C)c2c1)c1c(N)n(Cc2ccccc2)c(=O)[nH]c1=O,–,–,–,–,–,·,·
CC1=C2N=C(N)N(Cc3ccccc3)C(Cc3ccccc3)C2n2c(=O)n(-c3ccccc3)c(=O)n2C1 (stereo not drawn),–,–,–,–,–,·,·

# High-throughput results from PubChem.
